Data published in PubChem BioAssay AID1347088 (National Center for Advancing Translational Sciences (NCATS), 2019).
Records with an inconclusive call do not appear. Entries that show only a call come without a potency. Active and inactive are the calls of the source. Calls come from the whole dose curve.

Test: qHTS for Inhibitors of the Functional Ribonucleoprotein Complex (vRNP) of Lymphocytic Choriomeningitis Arenaviruses (LCMV): Viability assay - Alamar blue signal for LCMV Confirmatory Screen
Settings: LCMV vRNP confirmatory screen cells; series mostly up to 53.9 µM

SMILES	Potency
O=c1[nH]c2ccccc2n1C1CCN(CCCC(c2ccc(F)cc2)c2ccc(F)cc2)CC1	inactive
Cn1cc(-c2ccncc2)c(-c2ccc(OCc3ccc4ccccc4n3)cc2)n1	38.5 µM (active)
O=c1ccc2ccc(O)c(O)c2o1	inactive
CC[C@@H](C(=O)O)[C@@H]1O[C@@H]([C@@H](C)[C@H](O)[C@H](C)C(=O)[C@H](CC)[C@H]2O[C@]3(C=C[C@@H](O)[C@]4(CC[C@@](C)([C@H]5CC[C@](O)(CC)[C@H](C)O5)O4)O3)[C@H](C)C[C@@H]2C)[C@@H](C)C[C@@H]1C	4.44 µM (active)
CN(C)c1ccc(O)c2c1C[C@H]1C[C@H]3[C@H](N(C)C)C(=O)C(C(N)=O)=C(O)[C@@]3(O)C(=O)C1=C2O	inactive
COc1ccc(Cc2nccc3cc(OC)c(OC)cc23)cc1OC	inactive
CCCCCC[C@H]1C(=O)O[C@H](C)[C@H](NC(=O)c2cccc(NC=O)c2O)C(=O)O[C@@H](C)[C@@H]1OC(=O)CC(C)C	inactive
O=C(Nc1ccc([N+](=O)[O-])cc1Cl)c1cc(Cl)ccc1O	3.43 µM (active)
CCOC(=O)OCC/C(SC(=O)OCC)=C(\C)N(C=O)Cc1cnc(C)nc1N	inactive
CC(=O)[C@H]1CC[C@H]2[C@@H]3CCC4=CC(=O)CC[C@]4(C)[C@H]3CC[C@]12C	inactive
CC1OC(=O)[C@@H](C(C)C)NC(=O)C(C(C)C)OC(=O)[C@H](C(C)C)NC(=O)C(C)OC(=O)[C@@H](C(C)C)NC(=O)C(C(C)C)OC(=O)[C@H](C(C)C)NC(=O)C(C)OC(=O)[C@@H](C(C)C)NC(=O)C(C(C)C)OC(=O)[C@H](C(C)C)NC1=O (stereo partly specified)	0.611 µM (active)
